PubChem BioAssay (EPA / NIEHS)
Active and inactive are the calls of the source. Rule for the calls: active = hit-call score of the fitted dose curve at least 0.9, where 1 is the maximum; inactive = score below 0.9.

What was measured:
[1] = APR_HepG2_CellCycleArrest_24hr: Apredica 24-hour HepG2 Assay for Cell Cycle Arrest (AID 2282905); conditions: imaging, actives raise or lower the signal;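 note: cell cycle arrest scored as ratio of 2N to 4N nuclear DNA content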
In short: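 Compounds (0.39 to 200 uM, final DMSO 0.5% v/v) are applied to HepG2 cells for 24 hours; cells are then fixed, permeabilized and nuclei labeled with Hoechst 33342. Automated imaging measures DNA content, and activity is fitted in both directions against DMSO.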

[2] = APR_HepG2_NuclearSize_24hr: Apredica 24-hour HepG2 Assay for Nuclear Size (AID 2282907); conditions: high-content imaging, actives raise or lower the signal
In short: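 Nuclear size is measured by fluorescence high-content imaging of Hoechst-labelled HepG2 nuclei after 24 hr of treatment (0.39–200 uM, 0.5% DMSO). Cells are fixed in 3.7% formaldehyde before staining, and DMSO serves as the baseline for bidirectional curve fitting.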

[3] = APR_HepG2_CellLoss_24hr: Apredica 24-hour HepG2 Assay for Cell Loss (AID 2282908); conditions: high-content imaging;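 for AC50: fit in both directions so a hit may be cell loss or gain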
In short: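 Nuclear count serves as the viability measure: treated cells are fixed, permeabilized and labelled with Hoechst 33342, and six images per well are analysed to identify valid nuclei. Doses span 0.39–200 uM, and activity in either direction is scored against DMSO.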

[4] = APR_HepG2_MicrotubuleCSK_24hr: Apredica 24-hour HepG2 Assay for Microtubule CSK Stabilty (AID 2282909); conditions: HepG2 microtubule cytoskeleton imaging, actives raise or lower the signal
In short: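 Compounds were applied to HepG2 cells for 24 hours across 0.39–200 uM in duplicate, with final DMSO at 0.5% v/v. Fixed, permeabilized cells were labeled for alpha-tubulin and nuclei, and tubulin fluorescence was quantified by imaging, fitted bidirectionally against DMSO.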

[5] = APR_HepG2_MitoticArrest_24hr: Apredica 24-hour HepG2 Assay for Mitotic Arrest (AID 2282910); conditions: high-content imaging, actives raise or lower the signal
In short: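 High-content imaging of fixed HepG2 cells labeled with Hoechst 33342 and anti-phospho-histone H3, after 24 h treatment. Ten concentrations 0.39 to 200 uM in duplicate, final DMSO 0.5%; changes fitted both directions relative to DMSO.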

[6] = APR_HepG2_MitoMembPot_24hr: Apredica 24-hour HepG2 Assay for Mitochondrial Membrane Potential (AID 2282911); conditions: imaging, actives raise or lower the signal
In short: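 Cells are dosed for 24 hr across 0.39 to 200 uM with solvent held at 0.5% DMSO. They are then stained with 250 nM MitoTracker Red CMXRos for 30 min, fixed in 3.7% formaldehyde and imaged.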

[7] = APR_HepG2_MitoMass_24hr: Apredica 24-hour HepG2 Assay for Mitochondrial Mass (AID 2282912); conditions: high-content imaging, actives raise or lower the signal
In short: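 After 24 hr of treatment at 0.39 to 200 uM, HepG2 cells take up 250 nM MitoTracker Red CMXRos for 30 min and are then fixed with 3.7% formaldehyde. Per-well images are quantified, and any change in either direction is scored against solvent.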

[8] = APR_HepG2_p53Act_24hr: Apredica 24-hour HepG2 Assay for p53 Activation (AID 2282913); conditions: high-content imaging, actives raise or lower the signal;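 note: p53 protein immunofluorescence averaged per cell in HepG2 with Hoechst nuclei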
In short: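 Human HepG2 liver cells; 24 hr cpd treatment, 0.39–200 uM, 0.5% DMSO final. Fixed in 3.7% formaldehyde, permeabilized with 0.5% Triton X-100, stained with anti-p53/Cy5 plus Hoechst 33342. Six images per well at 20x; gain or loss vs DMSO.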

[9] = APR_HepG2_CellCycleArrest_72hr: Apredica 72-hour HepG2 Assay for Cell Cycle Arrest (AID 2282914); conditions: high-content imaging, actives raise or lower the signal
In short: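 Read-out is Hoechst-stained nuclear DNA content measured by automated fluorescence imaging (20x, six images per well), fitted in both directions relative to DMSO. Human HepG2 liver cells received 0.39–200 uM compound for 72 hr at 0.5% v/v DMSO.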

[10] = APR_HepG2_CellLoss_72hr: Apredica 72-hour HepG2 Assay for Cell Loss (AID 2282915); conditions: high-content imaging
In short: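 Cell number comes from Hoechst 33342-labelled nuclei, imaged at 20x after 3.7% formaldehyde fixation. Dosing was 0.39–200 uM, ten concentrations in duplicate, 0.5% DMSO final, for 72 h. Bidirectional fit relative to DMSO baseline.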

[11] = APR_HepG2_P-H2AX_72hr: Apredica 72-hour HepG2 Assay for H2AX Phosphorylation (AID 2282916); conditions: imaging, actives raise or lower the signal;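 note: phospho-histone H2A.x immunostain intensity per cell marking DNA damage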
In short: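 Human hepatoma HepG2 cells are dosed across ten concentrations (0.39 to 200 uM, 0.5% v/v DMSO) and incubated 72 hr. Phospho-histone H2A.x is then detected by antibody staining alongside c-Jun and Hoechst, and quantified by automated fluorescence imaging.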

[12] = APR_HepG2_MitoMembPot_72hr: Apredica 72-hour HepG2 Assay for Mitochondrial Membrane Potential (AID 2282917); conditions: imaging, actives raise or lower the signal
In short: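 Membrane potential read by MitoTracker Red CMXRos (250 nM, 30 min, pre-fixation) fluorescence imaging of HepG2 after 72 hr exposure. Ten concentrations, 0.39–200 uM, duplicate wells, 0.5% DMSO; fitted in both directions against DMSO baseline.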

[13] = APR_HepG2_MitoticArrest_72hr: Apredica 72-hour HepG2 Assay for Mitotic Arrest (AID 2282918); conditions: high-content imaging, actives raise or lower the signal
In short: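 Read-out is phospho-histone H3 immunofluorescence with Hoechst nuclear segmentation, imaged at 20x. Human HepG2 liver cells received ten concentrations (0.39–200 uM, final DMSO 0.5% v/v) for 72 hr before fixation. Gain or loss of signal was fitted relative to DMSO.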

[14] = APR_HepG2_MicrotubuleCSK_72hr: Apredica 72-hour HepG2 Assay for Microtubule CSK Stabilty (AID 2282919); conditions: HepG2 microtubule cytoskeleton, high-content imaging, actives raise or lower the signal
In short: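 High-content imaging of alpha-tubulin staining in fixed HepG2 cells after 72 hr treatment with ten concentrations from 0.39 to 200 uM (0.5% DMSO). Fitting was bidirectional against DMSO; taxol served as positive control.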

[15] = APR_HepG2_P-H2AX_24hr: Apredica 24-hour HepG2 Assay for H2AX Phosphorylation (AID 2282920); conditions: high-content imaging, actives raise or lower the signal
In short: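 HepG2, 24 hr, cpd 0.39–200 uM (10 conc, duplicate), DMSO 0.5% v/v final. Fix 3.7% formaldehyde, Triton X-100 permeabilize, anti-phospho-H2A.x 1:200 + Hoechst 2 ug/mL. Imaged, bidirectional fit vs DMSO.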

[16] = APR_HepG2_StressKinase_72hr: Apredica 72-hour HepG2 Assay for Stress Kinase (AID 2282921); conditions: HepG2 stress kinase (phospho-c-Jun) imaging, actives raise or lower the signal
In short: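 After a 72 h compound treatment spanning 0.39 to 200 uM, formaldehyde-fixed cells are labelled for phosphorylated c-Jun and nuclei, imaged by automated fluorescence microscopy, and activity is fitted in both directions relative to DMSO controls.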

[17] = APR_HepG2_StressKinase_24hr: Apredica 24-hour HepG2 Assay for Stress Kinase (AID 2282922); conditions: HepG2 stress kinase (phospho-c-Jun) imaging, actives raise or lower the signal
In short: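 High-content imaging of phospho-c-Jun immunofluorescence in fixed, permeabilized HepG2 cells after 24 h dosing. Ten concentrations, 0.39 to 200 uM, run in duplicate at 0.5% v/v DMSO; gain or loss of signal versus DMSO.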

[18] = APR_HepG2_MitoMass_72hr: Apredica 72-hour HepG2 Assay for Mitochondrial Mass (AID 2282924); conditions: high-content imaging, actives raise or lower the signal;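 note: MitoTracker Red CMXRos stain intensity per cell imaged as mitochondrial mass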
In short: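 Readout is imaged MitoTracker Red (250 nM, 30 min, pre-fixation) signal, fitted bidirectionally against DMSO baseline. Human HepG2 liver cells received compound 0.39–200 uM in duplicate for 72 hr, final DMSO 0.5%.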

[19] = APR_HepG2_NuclearSize_72hr: Apredica 72-hour HepG2 Assay for Nuclear Size (AID 2282925); conditions: high-content imaging, actives raise or lower the signal
In short: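 Nuclear size was read by high-content imaging of Hoechst 33342 stain after formaldehyde fixation. Compounds ran 72 h on HepG2 at 0.39 to 200 uM, with final DMSO 0.5% v/v. Curves fitted both directions relative to DMSO control.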

[20] = APR_HepG2_p53Act_72hr: Apredica 72-hour HepG2 Assay for p53 Activation (AID 2282923); conditions: high-content imaging, actives raise or lower the signal;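 note: average cellular p53 protein immunofluorescence intensity in HepG2 cells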
In short: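 Imaging-based endpoint: after 72 hr compound exposure (up to 200 uM, 0.5% DMSO), fixed and permeabilized monolayers were labelled with anti-p53 antibody and imaged; signal change in either direction was fitted relative to DMSO controls.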

Measured: AC50

COC(=O)[C@H]1[C@H]2C[C@@H]3c4[nH]c5cc(OC)ccc5c4CCN3C[C@H]2C[C@@H](OC(=O)c2cc(OC)c(OC)c(OC)c2)[C@@H]1OC
active: [1] 79 µM | [3] 37.6 µM | [4] 44.3 µM | [5] 31.1 µM | [6] 90.2 µM | [7] 41.2 µM | [8] 40.3 µM | [10] 19.5 µM | [11] 23.9 µM | [12] 48 µM | [13] 16.3 µM | [14] 39.4 µM | [15] 30.1 µM | [17] 55.1 µM | [18] 28.8 µM
inactive: [2] | [9] | [16] | [19]

CC(C)c1cccc(C(C)C)c1NC(=O)NS(=O)(=O)c1cc(C(C)(C)O)co1
not listed: [11]
inactive: all other assays above

O=C(O)c1[nH]n(-c2ccc(S(=O)(=O)O)cc2)c(=O)c1N=Nc1ccc(S(=O)(=O)O)cc1
inactive: all assays above

O=C1O[C@H]([C@H](O)CO)C(O)=C1O
not listed: [20]
inactive: all other assays above

O=C1OC(c2ccc(O)cc2)(c2ccc(O)cc2)c2ccccc21
active: [1] 81.1 µM | [3] 90.7 µM | [5] 61.4 µM | [7] 92.7 µM | [8] 51.8 µM | [9] 55.9 µM | [10] 102 µM | [13] 50.9 µM | [14] 97.3 µM | [15] 73.3 µM | [16] 40 µM | [20] 29.2 µM | [18] 102 µM
inactive: [2] | [4] | [6] | [12] | [17] | [19]

CCC(C)N(C)C(=O)c1cc2ccccc2c(-c2ccccc2Cl)n1 (configuration not stated)
inactive: [1] | [2] | [4] | [6] | [9] | [11] | [14] | [16] | [19]
active: [3] 64.9 µM | [5] 66.8 µM | [7] 82.4 µM | [8] 66.9 µM | [10] 73.1 µM | [12] 67.7 µM | [13] 65.8 µM | [15] 69.8 µM | [17] 69.2 µM | [18] 66.4 µM

CCCCCCC(C=O)=Cc1ccccc1
active: [7] 53.5 µM | [9] 57 µM | [10] 50.2 µM
not listed: [8] | [11] | [20]
inactive: all other assays above
